# Screening results (PubChem BioAssay)
# Shown are actives, neighbours in structure and some others; about 1.2% of the full set was active somewhere.
# uPA generation = cell surface uPA generation inhibition | actives 0.31% (n = 330,000) | Potency, µM (doses to about 38.3 µM), inactives show at the highest dose activity change, negative = inhibition, hits mostly inhibitors | cell surface uPA generation assay, qHTS; active = well fitted inhibition curve with a large enough effect; inconclusive = small, poorly fitted or top-dose-only effect; inactive = no such curve, though single readings can be large or run the other way; tested in mouse RAW 264.7 cells; also: potency is read from the fitted curve at half-maximal effect; nearly all actives have a fitted effect of over 55% in size
# Six1-Eya2 blk = inhibitors of human Six1/Eya2 interaction | Q15475+O00167 | AlphaScreen GST-Six1/His-Eya2 binding, biochemical; active compounds read low | activity change, % (test concentration not listed) | actives 0.56% (n = 360,000); in the data active = activity change below about -65%; inconclusive = mostly about -30% to -63%
#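 GST-Six1 + His-Eya2 (5X stock: 250/500 nM); Tris pH 8.0, 300 mM NaCl, 0.05% BSA, 0.02% Tween 20; GSH donor/Ni acceptor beads; 1 h 37 °C dark; AlphaScreen readout.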
# L3MBTL1 inh = inhibitors of human L3MBTL1. Q9Y468. AlphaScreen L3MBTL1–H3K9me1 peptide binding. Potency, µM (titrated, usually from 57.1 µM), without a hit: at the top dose activity, negative = inhibition, usual class: inhibitors. actives 0.66% (n = 230,000). AID 485360; also: potency is read from the fitted curve at half-maximal effect; nearly all actives have a fitted effect of over 60% in size
#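 L3MBTL1 50 nM + b-AHA-H3(1-15)K9me1 75 nM, 30 min RT; compound added, 30 min RT; streptavidin donor/Ni-chelate acceptor beads 10 ug/mL each final, 30 min RT dark; AlphaScreen read.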
# Eya2 phos inh = Eya2 (human) phosphatase inhibition. recombinant Eya2, OMFP fluorescence dephosphorylation (OMFP is methylfluorescein phosphate). Potency, µM (series often up to 76.9 µM), for the others: at the highest dose activity, negative = inhibition, actives largely listed as inhibitors. actives 0.006% (n = 330,000). AID 488837; also: potency is read from the fitted curve at half-maximal effect
#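 Eya2 protein (added as 0.2 uM solution) was preincubated with compound for 10 min at ambient temperature in 50 mM HEPES pH 7.5, 50 mM NaCl, 5 uM MgCl2, 0.05% BSA, 1 mM DTT. OMFP (added at 50 uM) then reacted 10 min; fluorescence read at 485/525 nm.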
# CtBP-E1A inh = inhibitors of CtBP/E1A interaction | actives 0.49% (n = 340,000) | activity change, % (concentration not given with the values) | AlphaScreen GST-E1A/His-CtBP binding, 1536-well; active compounds read low | AID 651724; in the data active = activity change below about -65%; inconclusive = mostly about -30% to -63%
#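 In 5 uL wells, 23 nL compound meets equimolar GST-E1A and His-CtBP (5X stock 125 nM each) for 2 h, 37 °C. Beads (5X, 50 ug/mL) then 1 h, 37 °C, dark.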
# USP2a block = blocks human ubiquitin-specific protease USP2a. O75604. AID 463254. Potency, µM (titrated, usually from 38.3 µM), inactives show at the top dose activity change, negative = inhibition, actives largely listed as inhibitors. USP2 core, Ub-CHOP2 coupled fluorogenic reporter, 485/531. actives 0.01% (n = 330,000);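 also: potency is read from the fitted curve at half-maximal effect; plate controls were DMSO wells for no effect and full inhibition by NEM control for full effect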
# Target sequence (O75604 whole entry, looked up): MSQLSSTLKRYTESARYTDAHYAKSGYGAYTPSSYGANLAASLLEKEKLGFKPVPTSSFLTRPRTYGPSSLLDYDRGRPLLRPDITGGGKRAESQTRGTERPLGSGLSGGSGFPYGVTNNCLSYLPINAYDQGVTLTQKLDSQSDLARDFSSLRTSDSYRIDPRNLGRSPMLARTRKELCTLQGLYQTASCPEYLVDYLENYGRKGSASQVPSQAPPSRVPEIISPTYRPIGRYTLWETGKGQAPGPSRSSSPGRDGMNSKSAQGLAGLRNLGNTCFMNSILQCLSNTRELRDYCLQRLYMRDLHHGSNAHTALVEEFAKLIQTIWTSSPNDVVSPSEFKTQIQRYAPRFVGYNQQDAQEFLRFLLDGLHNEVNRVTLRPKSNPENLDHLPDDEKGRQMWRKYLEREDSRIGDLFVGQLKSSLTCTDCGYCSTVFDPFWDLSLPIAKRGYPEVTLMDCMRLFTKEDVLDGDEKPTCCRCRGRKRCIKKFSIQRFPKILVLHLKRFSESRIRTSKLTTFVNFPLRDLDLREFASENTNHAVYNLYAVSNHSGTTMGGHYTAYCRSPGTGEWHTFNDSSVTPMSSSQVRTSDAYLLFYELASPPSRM
#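 USP2 core (10nM final) preincubated 30min RT with compound in 20mM Tris-HCl pH 8.0, 2mM CaCl2, 2mM beta-mercaptoethanol, 0.05% CHAPS; 25nM Ub-CHOP2 plus 25nM reporter substrate added, fluorescence (Ex485/Em531) read after 60min.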
# Numbers without * were called inactive; ? = inconclusive; / = no result given; [ ] = remark or other dose. Unless noted, calls follow the shape of the dose curve; as a rule, active = well fitted curve in the direction sought with a large enough effect; inconclusive = small, poorly fitted or top-dose-only effect, or another doubt; inactive = no such curve, though single readings can be large; an effect the other way counts as inactive or inconclusive. Unless noted, % is scaled to controls: 0 for no effect and ±100 for the full control effect.
SMILES,uPA generation,Six1-Eya2 blk,L3MBTL1 inh,Eya2 phos inh,CtBP-E1A inh,USP2a block
CN(C)c1ccc(Cc2ccc(N(C)C)cc2)cc1,-16%,-92*,/,/,/,/
Fc1ccccc1-c1nc2c(s1)CCc1onc(-c3ccc(Br)cc3)c1-2,8%,-3,/,/,1,/
COc1ccccc1N1CCN(C(=O)c2noc(C)c2[N+](=O)[O-])CC1,-6%,5,/,6%,-7,3%
Cn1nnnc1N=N/C(=N/Nc1ccccc1)c1ccccc1,-14%,-27,2.8µM*,-8%,-24,-8%
COCc1cc(C)nc(OCC(=O)N/N=C/c2ccc(O)cc2O)c1C#N,2%,-84*,/,1%,-88*,3%
COc1cccc(/C=N/NC(=O)c2[nH]c(C)c(C(=O)N/N=C/c3cccc(OC)c3O)c2C)c1O,-6%,-92*,/,-10%,-1,-23%
CN(C)c1ccc(CCc2ccc(N)cc2)cc1,-2%,0,/,/,?,/
COc1cc(C(=O)Nc2cccc(-c3nnc(-c4ccco4)o3)c2)ccc1OC(C)=O,-12%,-86*,-9%,-14%,?,-1%
COc1ccc(OC)c(/C=C/C(=O)OCC(=O)N2CCCCC2)c1,-5%,-15,10%,2%,-77*,1%
CCOc1cc(/C=N/NC(=O)CSc2cccc3cccnc23)ccc1O,-12%,-66*,-5%,0%,-74*,2%
CN(CCC#N)c1ccc(/C=C(\C#N)c2ccccn2)cc1,2.5µM*,11,14%,-11%,-20,4%
CCOc1ccc(N(CC(=O)Nc2ccc(C)c(C)c2)S(=O)(=O)c2c(C)noc2C)cc1,13µM*,7,30%,-8%,-2,-3%
c1ccc(SC23CC4CC(CC(C4)C2)C3)nc1,/,29,/,/,0,/
C/C(=N\NC(=O)c1cc2ccccc2cc1O)c1ccc(C)o1,5%,0,/,0%,5,-6%
CCCCN(C)C(=O)c1nc2ccccn2c1CN1CCN(C(=O)c2cccs2)CC1,-2%,8,-5%,4%,-9,2%
CCC(=O)NC(c1ccco1)c1cc(Br)c2cccnc2c1O (centres undefined),/,/,-22%,6%,/,0%
COc1ccc(C(=O)N(C)Cc2cnn(Cc3ccccc3)c2)cc1S(=O)(=O)N1CCOCC1,2µM*,-1,1%,?,/,0%
O=C(c1cc2cc([N+](=O)[O-])ccc2oc1=O)n1cccn1,3%,-9,40µM*,1%,-1,2%
O=C1/C(=N\S(=O)(=O)c2cccs2)C([n+]2ccccc2)=C([O-])c2ccccc21,-7%,6,/,1%,/,8%
Nc1ccc(C#Cc2ccc3c(=O)c4ccccc4oc3c2)cc1,1.3µM*,35,33%,1%,6,3%
NC(=O)c1ccc(Nc2nc(C(N)c3ccccc3Cl)cs2)cc1 (centres undefined),/,-7,/,/,-21,/
Cc1nc(N)sc1-c1csc(Nc2cccc(O)c2)n1,4%,-69*,-1%,5%,?,-1%
CN1CCc2c(sc3nc(SCC(=O)N4CCOCC4)n(-c4ccc(Cl)cc4)c(=O)c23)C1,0%,-14,/,8%,-80*,0%
COc1ccccc1C(=O)Nc1ccc(S(=O)(=O)N2CCc3ccccc32)cc1,12%,0,/,4%,4,2%
Cc1c(N/N=C(\C#N)C(=O)c2ccc(Cl)cc2)c(=O)n(-c2ccccc2)n1C,-6%,-82*,?,-2%,-76*,1%
SMILES,uPA generation,Six1-Eya2 blk,L3MBTL1 inh,Eya2 phos inh,CtBP-E1A inh,USP2a block
Nc1nc2c(ncn2-c2ccccc2)c(=O)[nH]1,-13%,?,/,/,-73*,/
CC(C)(C)c1ccc(C(=O)Nc2cccc(S(=O)(=O)NC3=NCCC3)c2)cc1,4µM*,-17,-3%,9%,-23,-1%
CC(C)(C)C(=O)C1=C(O)C(=O)N(Cc2ccccc2)C1c1ccccc1Cl (centres undefined),10µM*,-2,4%[2.29 µM],-8%,/,4%
COc1ccc(C(=O)Nc2ccc3ccccc3c2)cc1,5µM*,-2,-5%,9%,/,-8%
NN1C(=O)/C(=C\c2ccco2)SC1=S,-1%,-16,25µM*,-2%,-15,2%
COc1ccc(-c2cccc(-c3cc(=O)oc4cc(OC)cc(OC)c34)c2)cc1,0.79µM*,-2,7%,4%,0,0%
COc1ccccc1NC(=O)C(=O)N1N=C(C(C)C)CC1(O)C(F)(F)F (centres undefined),2%,-1,10%,-8%,-10,-1%
COc1ccc(OCC(O)CNS(=O)(=O)c2ccc(C)cc2)cc1 (centres undefined),4%,5,2%,1%,/,1%
CC(C)(C)c1ccc(Oc2ccc(NC(=O)c3ccco3)cn2)cc1,1.3µM*,-2,-2%,-1%,/,-2%
CC[n+]1c(/C=C/C=C2/N(C)c3ccccc3C2(C)C)sc2ccccc21,/,/,/,12%,/,/
Nc1c(SCCC(=O)O)ccc2c1C(=O)c1ccccc1C2=O,-11%,-67*,/,-18%,-15,-1%
O=C(Nc1ccc(Oc2cccc(C(F)(F)F)c2)nc1)c1ccco1,-7%,5,3%,12%,14,0%
Cc1cccc(NC2=C(NCCO)C(=O)c3ccccc3C2=O)c1,-5%,-67*,?,-2%,-24,0%
COc1ccc(CNC(=O)C2CCN(c3cc(C(=O)Nc4cccc(OC)c4)ccn3)CC2)cc1,-5%,-5,/,-6%,-10,-2%
Cn1c(=O)c2c(nc(CN3CCc4ccccc4C3)n2Cc2cccc(Cl)c2)n(C)c1=O,7.9µM*,-5,-13%,-5%,0,1%
O=C(NNC1=NS(=O)(=O)c2ccccc21)c1ccc(Cl)cc1,3.5µM*,1,4%,5%,/,4%
Cc1ccc(S(=O)(=O)Nc2cccc3ncccc23)s1,-6%,-86*,?,10%,-81*,1%
NC(=O)c1ccc[n+](Cc2ccc(-c3ccccc3)cc2)c1,5%,3,/,11%,-12,-1%
COc1cccc(/C=N/NC(=O)c2ccc(=O)[nH]n2)c1O,?,-79*,-21%,-3%,/,3%
Cc1noc(C)c1C(=O)Nc1ccccc1C(=O)NCCc1ccccc1,0%,11,/,0%,6,0%
CCOc1cnn(-c2cc(Oc3ccc(C)cc3)ncn2)c(=O)c1Cl,0%,0,/,0%,-7,3%
